Screens deposited in PubChem BioAssay by National Center for Advancing Translational Sciences (NCATS).
Pf growth 48h = inhibits P. falciparum growth in the first generation, 48 h; AID 504832; P. falciparum luciferase growth in erythrocytes, 48 h; actives 5.9% (n = 310,000); Potency, µM (top dose mostly 28.7 µM), usual class: inhibitors
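Read-out is firefly luciferase luminescence from an integrated reporter in P. falciparum, so falling signal marks reduced parasite growth. Infected erythrocytes were at 2% hematocrit and 0.1% parasitemia (final) in Albumax-supplemented RPMI 1640.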
Pf growth 96h = P. falciparum growth inhibition at 96 hour, primary screen for plastid delayed-death inhibitors; actives 6.9% (n = 320,000); Potency, µM (top dose mostly 28.7 µM), hits mostly inhibitors; AID 504834; P. falciparum luciferase reporter growth, 96 h
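Readout is luminescence from an integrated firefly luciferase in P. falciparum. Red cells, 2% hematocrit and 0.05% parasitemia final, were cultured with compound through two parasite generations (96 hours) at 37 C, 5% CO2.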
Shiga inhibitor = blocks Shiga toxin action in Vero cells | AID 2315 | inhibition, % at 38.7 µM | actives 9.2% (n = 290,000) | Vero cells, Shiga toxin protein synthesis inhibition reporter; in the data active = inhibition mostly above about 28%, no sharp cut-off; inactive = mostly below about 43%
HCMV antiviral = blocks human cytomegalovirus replication; HFF cells, HCMV-luciferase reporter, 72 h; hits give low values; activity change, negative = inhibition, % at 57.5 µM; actives 4.5% (n = 410,000); AID 1259415; in the data active = activity change below about -60%; inconclusive = no clear call, values can overlap the other calls; inactive = above about -39%
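HFF cells seeded 16 h at 37C, treated with compounds, infected with luciferase-reporter HCMV at MOI 1 PFU/cell; luciferase read at 72 h post infection, normalized to buffer-only and Salinomycin controls.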
Cycloheximide cs = affects cycloheximide protein synthesis inhibition readout, counter-screen | cell reporter, cycloheximide protein synthesis inhibition counterscreen | actives 12% (n = 300,000) | max response, %; in the data active = max response mostly above about 13%, no sharp cut-off; inactive = mostly below about 14%; note: read at 38.3 µM for the half of the compounds with a filed dose
A number is an active result; n = inactive; u = inconclusive; x = not tested or not shown; + = active, no number; [ ] = dose if it differs, or a comment. Sampled rows, rich in hits. Any-hit rate of the full collection: about 20%. Unless noted, calls come from the whole dose curve; as a rule, active = well fitted inhibition curve with a large enough effect; inconclusive = small, poorly fitted or top-dose-only effect, or another doubt; inactive = no such curve, though single readings can be large or run the other way.

SMILES	Pf growth 48h	Pf growth 96h	Shiga inhibitor	HCMV antiviral	Cycloheximide cs
COc1cccc(NC(=O)CSc2nc(C)c(Cc3ccccc3)c(=O)[nH]2)c1	x	x	x	n	x
C[C@]12CC[C@@H]3c4ccc(O)cc4CC[C@H]3[C@@H]1CC[C@@H]2OC(=O)CCC(=O)O	n	n	n	-100.3	n
C=CCC[C@@H](Cc1ccc(F)cc1)C(=O)OC[C@@H](NC(=O)[C@@H](CC=C)CC(=O)N(CCO)Cc1ccccc1)c1ccccc1	x	x	x	-101.1	x
CCOc1ccc(OCC)c(NC(=O)c2nnn(CC(=O)Nc3cc(C)cc(C)c3)c2N)c1	n	u	n	u	n
Cc1n(CC(O)COC2CCCCC2)c2ccccc2[n+]1C (stereo not drawn)	6.57µM	n	n	n	n
COc1ccccc1CN(Cc1cc2cc(C)ccc2[nH]c1=O)Cc1nnnn1Cc1ccco1	12µM	3.3µM	53	n	n
CCC(Oc1ccccc1)C(=O)Nc1ccc(OCc2cc(=O)n3ccc(C)cc3n2)cc1 (stereo not drawn)	x	x	x	n	x
Cc1ccc2nc(-c3ccc(NC(=S)NCC(C)(C)CN(C)C)cc3)sc2c1	x	x	x	n	x
CN(C)C(=S)Nc1ccc(Br)c(Cl)c1	n	n	n	u	n
O=S(=O)(Nc1ccc(N2CCCCC2)cc1)c1ccc(F)cc1	n	u	51	-61	13
CCCCN(C)CCNC(=O)c1c[nH]c2ccc(S(=O)(=O)N(CC)CC)cc2c1=O	3.7µM	n	n	n	n
Cc1ccc(N2C(=O)NC(=O)C3(Cc4ccccc4N4CCN(c5ccccc5)CC43)C2=O)cc1 (stereo not drawn)	u	u	n	n	n
COc1ccc(C(=O)/C=C/c2ccc(OC)c(COc3ccccc3F)c2)cc1	u	u	n	u	n
CCOc1ccc(N(CC)C(=O)c2cn(CC)c(=O)c3cc(OC)c(OC)cc23)cc1	x	n	n	x	n
Cc1ccc(OCc2cc(C(=O)N(C)CCc3nc4ccccc4[nH]3)no2)cc1C	u	n	n	n	27
NCCCC(N)CC(=O)NCC1NC(=O)C(CO)NC(=O)C(N)CNC(=O)C(C2CCN=C(N)N2)NC(=O)/C(=C/NC(N)=O)NC1=O (stereo not drawn)	n	n	x	x	x
CCSc1nc2sc3c(c2c(=O)n1-c1ccccc1C)CCN(C)C3	5.2µM	1.5µM	n	n	n
CCOC(=O)c1cnc(SCC(=O)NNC(=O)c2ccco2)nc1N	n	n	n	n	n
COc1ccc(CNC(=O)c2cc(-c3ccc(C)cc3)nc3n[nH]c(-c4ccc(Br)cc4)c23)cc1	x	x	x	n	x
Nc1nc(SCc2ccc([N+](=O)[O-])cc2)nc2nc3c(cc12)CCCC3	u	1.5µM	n	n	n
CN(C)c1ccc(/C=N/n2c(-c3ccccc3Br)n[nH]c2=S)cc1	n	n	n	n	17.4
CCc1ccc(-n2c(SCC(=O)c3ccc4c(c3)NC(=O)CO4)nc3ccccc3c2=O)cc1	n	n	n	n	n
Cc1nnc(SCC(=O)Nc2nc3c(s2)CC(C)CC3)s1 (stereo not drawn)	n	n	60	n	37
O=C(Nc1ccc(F)cc1)N1CCN(c2ncccn2)CC1	n	n	n	n	n
CN(C)c1ccc(C(=S)N2CCN(S(=O)(=O)c3ccccc3)CC2)cc1	n	n	n	u	n
SMILES	Pf growth 48h	Pf growth 96h	Shiga inhibitor	HCMV antiviral	Cycloheximide cs
CC(C(=O)Nc1ccccc1-c1ccccc1)N1CCN(S(=O)(=O)c2ccccc2)CC1 (stereo not drawn)	6.6µM	9.3µM	n	u	n
CCOc1ccc(S(=O)(=O)N2CCN(C(=O)c3cc(S(=O)(=O)N4CCOCC4)ccc3C)CC2)cc1	8.3µM	3.7µM	x	n	x
COc1ccc(C2=N[C@@H](C(C)C)CO2)cc1	x	x	+	x	64
CCCCNC(=S)N1CCn2cccc2C1c1ccc(F)cc1 (stereo not drawn)	u	u	n	n	n
CS(=O)(=O)N(CC(=O)NCCSc1ccccc1)c1cc(C(F)(F)F)ccc1Cl	x	x	x	n	x
COc1cc(NC(=O)c2cccc([N+](=O)[O-])c2C)ccc1NC(=O)c1ccco1	n	n	72	n	19
Cc1cccc(NC(=O)Nc2ccc(C)c(C)c2)n1	n	x	54	n	24
COC(=O)c1sc(N)c(C(=O)OC)c1Cn1ncc(Cl)c(Cl)c1=O	13µM	8.3µM	n	n	n
CCOC(=O)C1=CC[C@@H](c2ccccc2C(F)(F)F)N(S(=O)(=O)c2ccc(C)cc2)[C@H]1c1ccc(C#N)cc1	x	x	x	n	x
CCCCN(C(=O)CNC(=O)c1cccs1)C(C(=O)NC1CCCC1)c1ccncc1 (stereo not drawn)	n	n	n	u	28
CC(=O)NCCn1c(SCC(=O)NCCC2=CCCCC2)nc2ccccc2c1=O	n	n	n	n	n
O=C(Nc1nc(-c2ccc(Cl)s2)cs1)c1ccncc1	n	10µM	n	-77	n
CCCCSCCCNC(=O)CN1C(=O)c2cccnc2Oc2ccc(Cl)cc21	x	x	x	n	x
